Each structure is given as a SMILES string. Out of some 69,000 compounds screened, about 8,600 (12%) showed an effect of 50% or more. This is one part of a sample in which strong results are shown more often than they occur.

The test relates to Plasmodium berghei. The experiment in a line: Screen against P. berghei liver stage (PbLuc), transformed with Luciferase, at 10uM. The test is classed as functional, HepG2. Conditions: tested at 10 uM.
In the case of `O=C1NCCCCC1NCc1csc(-c2ccc(F)cc2)n1` (stereo unspecified), the INHIBITION is on record as -7.17%.

On to `CN(C)c1ccc(C(=O)N2CCCC2c2cnn(C)c2)cn1` (stereo unspecified), for which the INHIBITION stood at -13.3%.

`COCCC(=O)N1C[C@@H](c2ccccc2F)[C@@]2(CCCC(=O)N2)C1`: the INHIBITION is listed as 29.5%.

As to `Cn1cnnc1C1CCCN(C(=O)c2cc3ccccc3[nH]2)C1` (stereo unspecified), the INHIBITION came out at -8.11%.

Consider `Cc1ccccc1CN(C)C(=O)CCc1nc(-c2nnc[nH]2)no1`, for which the INHIBITION is on record as 13.7%.

Take `CN(C)c1cc(C(=O)N2CCCN(Cc3nccn3C)CC2)ccn1`: the INHIBITION is 29.2%.

`c1ccc(-n2nc(CNC3CCc4ncnn4C3)c3c2CCC3)cc1` (stereo unspecified): the INHIBITION is 33.25%.

Consider `Cc1ccc(-c2ccnc(N3CCC4(CC3)CNC(=O)O4)n2)c(C)n1`, for which the INHIBITION amounted to 30.9%.

As for `CSc1ccc(CN(C(=O)c2cc(=O)[nH]c(=O)[nH]2)C2CC2)cc1`, the INHIBITION was 59.1%.

For `O=C(C[C@@H]1COC[C@H]2CN(Cc3ccccc3)C[C@@H]12)N1CCCC1`, the INHIBITION was 41.2%.

Regarding `CN1CCN(C)C(c2nnc3ccc(C(=O)N4CCOCC4)cn23)C1` (stereo unspecified), the INHIBITION is reported as 8.03%.

`O=C(NC1CCC1)C1=NOC2(CCN(Cc3ccc(F)cc3)C2)C1` (stereo unspecified): the INHIBITION stood at 64.9%.

Take `CC(C)(C)CC(=O)N1CCC(c2nn(CCN)c3nccnc23)C1` (stereo unspecified): the INHIBITION stood at -3.31%.

Take `Cc1nn(CCNS(=O)(=O)c2ccccc2)c(C)c1Cl`: the INHIBITION is listed as 48.3%.

For `O=C1CCCN1C1CCCN(CCOc2ccc(F)cc2)C1` (stereo unspecified), the INHIBITION is given as 31.2%.

As for `CCc1cnc(C)nc1NC1CC(=O)N(CC)C1` (stereo unspecified), the INHIBITION is listed as 14.9%.

`CS(=O)(=O)N1CCCC12CCCN(C(=O)c1ccc[nH]1)C2` (stereo unspecified): the INHIBITION came to -24.8%.

Take `CCCc1nc(N2CC[C@@H](c3ccc4ccccc4c3)[C@H](O)C2)no1`: the INHIBITION is reported as 36.7%.

In the case of `Cc1c(C(=O)N[C@H]2CN(CCS(C)(=O)=O)C[C@@H]2C2CC2)cnn1C`, the INHIBITION is on record as 29%.

Consider `Cn1ncnc1NCc1ccc(Br)cc1`, for which the INHIBITION is 20.9%.

Turning to `CC(C)(C)OC(=O)N(CCNS(=O)(=O)N1CCOCC1)C1CC1`, the INHIBITION is given as -28%.

Regarding `CN[C@@H](CO)C(=O)NCc1cc2n(n1)CCCN(C1CCCCC1)C2`, the INHIBITION was 12.5%.

On to `CC(C)CCN1CCN(C(=O)c2cnccn2)CC1`, for which the INHIBITION is given as 25%.

For the molecule `CCc1noc(C(C)N2CCC(C)CC2)n1` (stereo unspecified), the INHIBITION is 2.97%.

For `O=C1CN(C(=O)c2cccc(C(F)(F)F)c2)CC(O)CN1CC1CC1` (stereo unspecified), the INHIBITION is 25.3%.

`Cc1csc(N2CCN(C(=O)c3cc(C4CC4)[nH]n3)CC2)n1`: the INHIBITION was found to be 12%.

As for `Cc1cccc(N2CCN(C(=O)CCCC(=O)N(C)C)C(C)C2)n1` (stereo unspecified), the INHIBITION is given as 39.3%.

As for `Cn1cncc1C(=O)N1C[C@@H]2CCN(c3cnccn3)C[C@@H]2C1`, the INHIBITION stood at 56.6%.

As for `Cc1cc(CN(C)C(=O)NC2CCN(Cc3ccccn3)CC2)no1`, the INHIBITION is listed as -26.6%.

For `Cc1nnc(CN2C[C@H](NC(=O)C3CCOCC3)[C@@H](C(C)C)C2)s1`, the INHIBITION is 90.2%.

In the case of `Cc1cc(C(=O)Nc2ccc(-c3nnc(N(C)C)o3)cc2)oc1C`, the INHIBITION worked out at 22.1%.

For `CN1CCC(Cc2cc(Nc3ncccn3)ncn2)CC1`, the INHIBITION was 62.6%.

As for `Cc1nn2cnnc2c(C)c1CCC(=O)Nc1nnc(C2CC2)s1`, the INHIBITION is listed as -31.1%.

On to `CC(=O)N(Cc1c(F)cccc1F)C1CCCC1`, for which the INHIBITION worked out at 58.3%.

Regarding `COC(=O)c1cc2c(=O)n(C3CCCC3)ccc2nc1C`, the INHIBITION amounted to 46.1%.

For the molecule `COc1ncc(C(=O)N2CCC3(CC2)C(=O)Nc2ccccc23)cn1`, the INHIBITION was found to be 12%.

In the case of `Cc1ccc(C(=O)NCc2ccnc(N3CCN(C)CC3)c2)cn1`, the INHIBITION was 38.9%.

For `Cc1c[nH]nc1C1CCCN1Cc1ncc[nH]1` (stereo unspecified), the INHIBITION is given as -12.3%.

`CN(Cc1nnc(-c2cccs2)o1)C(C(N)=O)c1cccc(F)c1` (stereo unspecified): the INHIBITION came to -15.3%.

With `Cc1ccc(C(=O)N2C[C@@H]3CCN(c4cccnc4)C[C@@H]3C2)cn1`, the INHIBITION came to 19.4%.

With `CN(Cc1nc(N2CCCC2)ncc1-c1ccncc1)C(=O)C(C)(C)C`, the INHIBITION was 21.6%.

On to `COc1ccc(OC)c(-c2nc(CN(C)Cc3noc(C)n3)c(C)o2)c1`, for which the INHIBITION is listed as 31.1%.

For `c1cnnc(N[C@@H]2CC[C@@H]3CN(Cc4c[nH]c5ccccc45)C[C@@H]32)c1`, the INHIBITION was determined as 31.6%.

As for `O=C(NCc1ccccc1)c1nc2c(o1)CN(C(=O)c1cccnc1)C2`, the INHIBITION worked out at 53.2%.

On to `O=S1(=O)CCC(CNc2cc(-c3ccccc3)nc3ccnn23)C1` (stereo unspecified), for which the INHIBITION was found to be 93.6%.

Take `CN(C)c1cc(CNC(=O)Nc2nnc(C3CC3)s2)ccn1`: the INHIBITION is -27.8%.

For the molecule `CS(=O)(=O)N1C[C@H]2CC[C@@H](C1)N(Cc1ccsc1)C2`, the INHIBITION is 10.2%.

Consider `CCN(Cc1nc2c(cnn2C)c(=O)[nH]1)Cc1cccs1`, for which the INHIBITION was 44.6%.

Regarding `O=C(NCc1ccccn1)[C@@]12CCO[C@@H]1CCN(Cc1ccccn1)C2`, the INHIBITION stood at 51.2%.

Regarding `O=C(CN1C[C@H]2CC(OCc3ccccc3)C[C@H]2C1)N1CCOCC1` (stereo partly specified), the INHIBITION was -2.09%.

In the case of `CCC[C@H]1CN(CCS(C)(=O)=O)C[C@@H]1NC(=O)c1cccnn1`, the INHIBITION was -25.2%.

Take `Cc1cc(C)n(CC(C)CNC(=O)[C@@H](C)NC(=O)OC(C)(C)C)n1` (stereo partly specified): the INHIBITION is reported as -45.8%.

With `COCC1CN(C(=O)c2ccoc2)Cc2cnn(CC3CCOCC3)c21` (stereo unspecified), the INHIBITION worked out at 51.4%.

With `Cc1nc(CN2CCOCC3(CCN(c4cnccn4)CC3)C2)cs1`, the INHIBITION is on record as -11.6%.

Regarding `Cc1cccc(Oc2nccnc2C2CCN(C(=O)C(C)(C)N)CC2)c1`, the INHIBITION worked out at 47.1%.

`CCC(C)Oc1ccc(CNCCNS(C)(=O)=O)cc1Cl` (stereo unspecified): the INHIBITION was found to be 60.2%.

`COc1ccc(COCC(O)CSc2ccc(NC(C)=O)cc2)cc1` (stereo unspecified): the INHIBITION was found to be 5.75%.

`CC(C)(C)c1noc(CCC(=O)N2CCN(Cc3ccco3)CC2)n1`: the INHIBITION is 19.9%.

In the case of `COc1ncnc2c1CCN(Cc1nccs1)CC2`, the INHIBITION was found to be -20.1%.

As to `Cc1ccc(CN2CCC3(CC2)NC(=O)CC3c2ccncc2)cc1C` (stereo unspecified), the INHIBITION is listed as 16.6%.

As to `O=C(c1cnccn1)N1CCCC2(CCN(Cc3ccc(F)cc3)C2)C1` (stereo unspecified), the INHIBITION is 8.03%.

As for `Cc1ccc(C(NC(=O)Cc2nc3ncccn3n2)C2CC2)cc1` (stereo unspecified), the INHIBITION came out at 53.4%.

For the molecule `COc1ccc(-c2cc3nc([C@H](C)NC(=O)C4CC4)nn3cn2)cc1`, the INHIBITION was -5.71%.

For `O=C(NCCc1cccs1)N1CCCC2(CCC(=O)N(C3CC3)C2)C1` (stereo unspecified), the INHIBITION is 9.87%.

For `CN(C)C(=O)[C@@H]1C[C@@H]2CCN(C3CCOCC3)C[C@H]2O1`, the INHIBITION turned out to be 21.4%.

As to `CCN(CC)C(=O)CSc1nc2cc(C)nc-2c(O)n1Cc1ccco1`, the INHIBITION turned out to be 26.7%.

(Values after ChEMBL document CHEMBL4513216, “Probing the Open Global Health Chemical Diversity Library for Multistage-Active Starting Points for Next-Generation Antimalarials” (ACS Infect Dis, 2020).)
